The source of these data is article PMC7819943, “Rice protein-binding microarrays: a tool to detect cis-acting elements near promoter regions in rice”.

In all, about 39,000 sequences were measured (“fluorescence intensity (a.u.)”: median about 4,300, highest 2% from about 39,000 on). The entries come from a sample that favours the highest values as a whole.

The target of this assay is T1, OsSMF1 (Oryza sativa, UniProt Q6ZLB0 1-436).
T1 sequence: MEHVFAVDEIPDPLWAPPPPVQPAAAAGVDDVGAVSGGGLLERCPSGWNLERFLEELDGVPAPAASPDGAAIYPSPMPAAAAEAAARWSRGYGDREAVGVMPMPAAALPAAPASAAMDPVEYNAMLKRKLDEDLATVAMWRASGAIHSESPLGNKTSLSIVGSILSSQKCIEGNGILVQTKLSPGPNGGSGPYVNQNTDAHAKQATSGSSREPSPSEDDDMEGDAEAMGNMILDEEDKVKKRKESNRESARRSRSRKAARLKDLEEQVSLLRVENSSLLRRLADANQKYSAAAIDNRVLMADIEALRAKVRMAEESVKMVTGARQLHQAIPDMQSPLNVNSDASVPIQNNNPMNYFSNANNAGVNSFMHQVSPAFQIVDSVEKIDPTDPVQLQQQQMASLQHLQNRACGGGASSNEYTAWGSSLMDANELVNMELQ
Kind of assay: protein-binding microarray (RPBM); PBS, 2% BSA, 51.3 ng/ul salmon testes DNA, 50 uM zinc acetate, 200 nM TF, 25 C, 1 h; high values mean tight binding. To be noted: protein: recombinant; tags: N-terminal polyhistidine and DsRed monomer fusion (pET32a); chain copies: 2; label: CyDye5-dUTP incorporated in the synthesized complementary strand; 3' TTTTT single-stranded linker to array surface; dsDNA, one strand shown. An outline of the steps:
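The binding signal is fluorescence intensity per array feature (arbitrary units). Readings came from an Axon 4000B scanner after a washed, 2% BSA-blocked, double-stranded custom Agilent array had been incubated for 1 h at 25 °C with 200 nM protein and 50 µM zinc acetate. The protein was a Ni–NTA-purified transcription factor fused N-terminally to polyhistidine and DsRed, expressed in E. coli BL21-CodonPlus.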
With “TTCATTGACCGAGAACGATAGCACGCATCACATCAGCATCCGGAGTCACCTAGTGCAG”, the binding signal is 3250 fluorescence intensity (a.u.).
“CATATATGCCCATCACCCCAATAAGAGTTCCGAATTAGATCGGAGTCACCTAGTGCAG”: the binding signal was 3560 fluorescence intensity (a.u.).
As for “CTCCTCACACATTCCCACGCACACATTTCCCCATGCACATCGGAGTCACCTAGTGCAG”, the figure is 3180 fluorescence intensity (a.u.); as for “CTTATCAAGACTCGTGGCGTGGAAAGCTTTACAGGTGAGGCGGAGTCACCTAGTGCAG”, 4710 fluorescence intensity (a.u.); as for “ATATATACCTGCATACACTAGACTAGTATAATACCTGGCACGGAGTCACCTAGTGCAG”, 3530 fluorescence intensity (a.u.).
As to “TCTGTACCAAACTCAATTTTAGAATTCAGAGATCCAATAACGGAGTCACCTAGTGCAG”, the binding signal was 40000 fluorescence intensity (a.u.).
With “CCATGTAAGTGCCACGTCAACGCCACGTGGATCGAAGACTCGGAGTCACCTAGTGCAG”, the binding signal is 55500 fluorescence intensity (a.u.).
As to “GGTTTTAGCTGACGTGGCGCCTACGTGACAGTGTTGACCCCGGAGTCACCTAGTGCAG”, the binding signal was 32700 fluorescence intensity (a.u.).
Next, “TTGAACCAACACTATATCATACACCTAGTCACCTACTCCTCGGAGTCACCTAGTGCAG”: 4770 fluorescence intensity (a.u.).
Next, “TCAAATCAAATTGCCACGTAAGCGCCACGTCACTGCCACACGGAGTCACCTAGTGCAG”: 35200 fluorescence intensity (a.u.); “ATATAGATCATCATCAAGACTACGTATTATTCACTATTCACGGAGTCACCTAGTGCAG”: 3160 fluorescence intensity (a.u.).
Next, “ACGTTCCACTCGCGCGCCTCCACGTCAGCACCCACTGTGGCGGAGTCACCTAGTGCAG”: 42300 fluorescence intensity (a.u.); “GATATCATGTAGGAGTAGTAGTTGTTATGTGTGTGGGCTACGGAGTCACCTAGTGCAG”: 13000 fluorescence intensity (a.u.); “AGCTAGCTAGCTAACTAGTAAGGAGGTACACGTAGGTAGCCGGAGTCACCTAGTGCAG”: 6960 fluorescence intensity (a.u.).
“GATCATGAGCTCCACGGCGGCCAACGTGGCGGCGCCGACGCGGAGTCACCTAGTGCAG”: the binding signal was 8640 fluorescence intensity (a.u.).
Next, “AAAATTGTTCAAAGGATGGCGTAACTTTGGCGTGGAATTACGGAGTCACCTAGTGCAG”: 3180 fluorescence intensity (a.u.); “CGCCTCTGCGGTCTCCTTCGTCACCCGCGCGTCAACCAACCGGAGTCACCTAGTGCAG”: 4290 fluorescence intensity (a.u.).
Next, “GAGCTCCGACGAGCACCTCCCTGAAGCGTGGCAGGTCGAGCGGAGTCACCTAGTGCAG”: 3900 fluorescence intensity (a.u.); “ATATACTATTCTCATCTGTCATACACACATCACATCTTGACGGAGTCACCTAGTGCAG”: 25700 fluorescence intensity (a.u.).
Regarding “AGACACTTTTGCAGGGATTGCTCAGACTTAGTTTCAGAGTCGGAGTCACCTAGTGCAG”, the binding signal was 3940 fluorescence intensity (a.u.).
As for “GCGGAGGTCGACCTTGGCGAGGTCGTCCACGTCCGGGTGCCGGAGTCACCTAGTGCAG”, the figure is 3340 fluorescence intensity (a.u.); as for “CCGGGAAATTCTTGTGTTGTTGTGTTGGTCTTGAGCAATTCGGAGTCACCTAGTGCAG”, 3630 fluorescence intensity (a.u.).
In the case of “GGAAGGAGACTGCTTGGTCACTAATTTAATCTGCTACTACCGGAGTCACCTAGTGCAG”, the binding signal is 3140 fluorescence intensity (a.u.).
